Cycloheximide cs: counter-screen for Shiga toxin inhibitors: cycloheximide protein synthesis inhibition | max response, % | cell reporter, cycloheximide protein synthesis inhibition counterscreen | 300,000 compounds, 12% hits; in the data active = max response mostly above about 13%, no sharp cut-off; inactive = mostly below about 14%; note: read at 38.3 µM for the half of the compounds with a filed dose
SARS PLpro yeast: inhibitors of SARS-CoV papain-like protease in yeast | S. cerevisiae expressing SARS-CoV PLpro, growth rescue | Potency, µM (top dose mostly 32.9 µM), actives largely listed as activators | 330,000 compounds, 0.19% hits | AID 485353; calls by dose curve; note: nearly all actives have a fitted effect of over 55% in size
Pf growth 48h: P. falciparum growth inhibition at 48 hours (one generation); P. falciparum luciferase growth in erythrocytes, 48 h; Potency, µM (series often up to 28.7 µM), hits mostly inhibitors; 310,000 compounds, 5.9% hits; AID 504832
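Firefly luciferase activity from engineered P. falciparum reports growth; inhibitors lower the luminescent signal. Cultures contained 2% hematocrit erythrocytes at 0.1% final parasitemia.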
Pf growth 96h: P. falciparum growth inhibition at 96 hours; P. falciparum luciferase reporter growth, 96 h; Potency, µM (doses to about 28.7 µM), actives largely listed as inhibitors; 320,000 compounds, 6.9% hits; AID 504834
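96 h incubation, 37 C, 5% CO2, of luciferase-reporter P. falciparum-infected RBCs (2% hematocrit, 0.05% parasitemia final) with test compounds; endpoint luminescence.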
AMA1 RON2 block: disrupts binding of P. falciparum AMA1 to RON2 | Potency, µM (highest dose often 58.2 µM), actives largely listed as inhibitors | AlphaScreen AMA1-biotinylated RON2 peptide binding | 360,000 compounds, 0.2% hits; note: nearly all actives have a fitted effect of over 45% in size
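AMA1 (3D7) with his tag at 25 nM final met compounds first, then biotinylated RON2 peptide at 25 nM; detection used donor plus acceptor beads, 10 µg/mL apiece, read by AlphaScreen after 30 min at room temperature.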
Shiga inhibitor: blocks Shiga toxin action in Vero cells | Vero cells, Shiga toxin protein synthesis inhibition reporter | inhibition, % at 38.7 µM | 290,000 compounds, 9.2% hits; in the data active = inhibition mostly above about 28%, no sharp cut-off; inactive = mostly below about 43%
Each line names hits and unclear results; the compound was inactive in the other large screens. An excerpt weighted towards active compounds, which were near 19% of everything screened. Unless noted, calls come from the whole dose curve; as a rule, active = well fitted curve in the direction sought with a large enough effect; inconclusive = small, poorly fitted or top-dose-only effect, or another doubt; inactive = no such curve, though single readings can be large; an effect the other way counts as inactive or inconclusive.

CCOC1=C2CN(S(=O)(=O)c3ccc(C)cc3)[C@@H](c3ccc(CC)cc3)C[C@H]2[C@H]2C(=O)N(c3ccccc3)C(=O)[C@H]2C1	none (no result: Cycloheximide cs, SARS PLpro yeast, Pf growth 48h, Pf growth 96h, Shiga inhibitor)
CCOCCCNC(=O)c1ccccc1Br	none (no result: Pf growth 96h)
Cc1cc(NC(=O)CCCC(=O)N(CC(=O)NC2CCCCC2)c2ccccc2)no1	none
CCOc1ccc(NC(=O)Nc2ccc3c(c2)nnn3C)cc1	none (no result: Pf growth 96h)
C#CCOCCOCCOCCNc1nc(N2CCN(C(=O)CCCCCCCCCCNC(=O)[C@H](CCCCN)n3cc(C)nn3)CC2)nc(N2CCN(C(=O)CCCCCCCCCCNC(=O)[C@@H]([C@H](C)CC)n3cc(CCCCCN)nn3)CC2)n1	Pf growth 48h 3.3µM, Pf growth 96h 4.1µM (no result: Cycloheximide cs, AMA1 RON2 block, Shiga inhibitor)
NS(=O)(=O)c1ccc(Nc2nc(-c3cccnc3)cs2)cc1	none
CCc1ccc(Nc2ncc3c(n2)CC(C)(C)CC3=O)cc1	Cycloheximide cs 56.7, Shiga inhibitor 75.3
CCOC(=O)Cc1csc(NC(=O)Cc2ccc(C)cc2)n1	none
CCOc1ccc(CCNC(=O)CS(=O)Cc2nc(-c3ccc(OC)c(OC)c3)oc2C)cc1OCC (stereo unspecified)	Pf growth 48h inconclusive
Fc1ccc(/C=N/NC(=S)Nc2ccc(Cl)cc2Cl)cc1	Pf growth 96h 2.1µM
Cc1cc(C)nc(N/N=C/C2=C(N3CCOCC3)C(=C\c3ccc(Cl)cc3)/CC2)n1	Pf growth 48h inconclusive
COc1cccc(C2=Nc3cccc4cccc(c34)N2)c1	Cycloheximide cs 14, Pf growth 48h inconclusive, Pf growth 96h inconclusive
O=C(NC(=S)Nc1ccccn1)c1cncc(Br)c1	Cycloheximide cs 41.3
O=C(Nc1nccs1)c1ccc(N2C(=O)C3CCCCC3C2=O)cc1 (stereo unspecified)	Cycloheximide cs 37.5, Pf growth 96h inconclusive, Shiga inhibitor 69.9
CCCSc1ccc([C@@H]2[C@@H]3C(=O)N(CC)C(=O)[C@@H]3[C@]3(C(=O)OC)CCCCN23)cc1OC	none (no result: Cycloheximide cs, Pf growth 48h, Pf growth 96h, Shiga inhibitor)
Cc1cc(NC(=O)CSc2nnc(-c3cccnc3)n2C)no1	none
CCOC(=O)C1=C(Cc2ccc(F)cc2)C(=O)c2ccccc2C1=O	Pf growth 96h 8.28µM (no result: Pf growth 48h)
COC(C[C@H](O)[C@H](C)[C@@H](O)COCc1ccccc1)OC	none
CCCCCn1c(=O)[nH]c2cc(C(=O)NCCCN3CCCCC3CC)ccc2c1=O (stereo unspecified)	Pf growth 48h inconclusive, Pf growth 96h inconclusive
O=C(Nc1ccncc1)c1ccc(Br)cc1	Pf growth 48h inconclusive
CS(=O)(=O)N1CCN(Cc2ccccc2C(F)(F)F)CC1	none
O=C(CC[C@H]1O[C@@H](n2ccc(=O)[nH]c2=O)[C@H](O)[C@@H]1O)N[C@H](Cc1ccccc1)C(=O)NCC1CCCO1 (stereo partly specified)	none (no result: Cycloheximide cs, SARS PLpro yeast, Pf growth 48h, Pf growth 96h, Shiga inhibitor)
Cc1c(C(=O)N2C[C@@H](C)O[C@@H](C)C2)oc2c(F)cccc12	Cycloheximide cs 40, Pf growth 48h inconclusive, Shiga inhibitor 70
COc1ccc(/C=C/C(=O)NCc2ccc(F)cc2)cc1S(=O)(=O)N1CCOCC1	Pf growth 48h inconclusive, Pf growth 96h inconclusive
COc1ccc(CCC(C)NCc2ccccc2OC)cc1 (stereo unspecified)	Pf growth 48h inconclusive, Pf growth 96h inconclusive
NC(N)=NN=C(/C=C/c1ccc([N+](=O)[O-])o1)/C=C/c1ccc([N+](=O)[O-])o1	Pf growth 48h 2.39µM, Pf growth 96h 3.01µM (no result: Cycloheximide cs, SARS PLpro yeast, AMA1 RON2 block, Shiga inhibitor)
COc1ccc2oc(C(=O)OCC(=O)Nc3ccccc3)c(C)c2c1	Cycloheximide cs 29, Shiga inhibitor 35
CCOCCCNC(=O)c1ccc(Br)cc1	Cycloheximide cs 26
CCC(C(=O)NC1CCCC1)N(C(=O)Cn1nnc(-c2ccc(OC)c(OC)c2)n1)C1CCCCC1 (stereo unspecified)	Pf growth 48h 9.3µM, Pf growth 96h inconclusive
CC(=O)c1cccc(NC(=O)N2C3CCCC2CC(NC(=O)C2CC2)C3)c1 (stereo unspecified)	none
CC(Oc1cccnc1[N+](=O)[O-])C(=O)Nc1cccc(Cl)c1 (stereo unspecified)	Pf growth 96h inconclusive (no result: Cycloheximide cs, Shiga inhibitor)
CCOC(=S)SCC(=O)Nc1nc(C)c(C)s1	Cycloheximide cs 24, Shiga inhibitor 49
CCCCNC(=O)C1CCN(S(=O)(=O)c2ccc3c(c2)CC(C)N3C(=O)C2CC2)CC1 (stereo unspecified)	Pf growth 48h inconclusive, Pf growth 96h inconclusive
Cc1cc(/C=N/O)c(C)n1-c1ccccc1	Pf growth 48h inconclusive
Cc1ccc(NC(=O)c2ccc(S(=O)(=O)N3CCC(C)CC3)cc2)cc1	Pf growth 48h 10.4µM (no result: Pf growth 96h)
COc1ccccc1OCCCn1cc(C(=O)c2ccco2)c2ccccc21	Cycloheximide cs 34.6, Pf growth 48h inconclusive, Shiga inhibitor 143.4
COc1ccccc1N1CCN(C2CCCN(C(=O)CN3CCCC3=O)C2)CC1 (stereo unspecified)	Pf growth 96h inconclusive
CSCCC(NC(=O)c1ccco1)C(=O)NCc1ccc2c(c1)OCO2 (stereo unspecified)	none (no result: Cycloheximide cs, Shiga inhibitor)
COc1ccccc1NC(=O)c1cc2cc(Br)ccc2cc1O	Cycloheximide cs 24, Pf growth 48h 2.9µM, Pf growth 96h inconclusive, Shiga inhibitor 85
N/C(=N\OC(=O)/C=C/c1ccc(Br)cc1)c1ccccn1	Cycloheximide cs 81, Shiga inhibitor 68
CC1CC(=O)Nc2ccccc2N1C(=O)Cn1cnc2ccccc2c1=O (stereo unspecified)	none (no result: Cycloheximide cs, Shiga inhibitor)
CCn1ccc(C(=O)Nc2ccccc2SC)n1	Cycloheximide cs 32.8, Shiga inhibitor 87.9
O=C(NC(=S)Nc1ccc(N2CCOCC2)cc1)c1ccco1	Cycloheximide cs 31.7, Shiga inhibitor 43.3
COc1ccccc1NC(=O)Nc1ccc2c(c1)nnn2C	Cycloheximide cs 56.6, Pf growth 96h 9.28µM, Shiga inhibitor 50.3 (no result: Pf growth 48h)
CCOC(=O)c1sc(NC(=O)c2cccc(S(=O)(=O)N(CC)CC)c2)cc1C	Pf growth 96h 2.1µM (no result: Pf growth 48h)
COc1ccc(/C=N/NC(=O)c2sc3nc(C)cc(C)c3c2N)cc1	none
CC1CCCN(CCCNC(=O)c2ccc3c(c2)N(Cc2ccccc2F)C(=O)c2ccccc2S3(=O)=O)C1 (stereo unspecified)	Pf growth 48h 2.08µM, Pf growth 96h inconclusive
CCCCN1C(=O)C(NC(=O)C2CC2)(C(F)(F)F)C2=C1CC(C)(C)CC2=O (stereo unspecified)	none
c1ccc2c(NCCc3c[nH]c4ccccc34)c3ccccc3nc2c1	Pf growth 48h 0.59µM, Pf growth 96h 3.3µM, AMA1 RON2 block inconclusive
O=C(NC(=S)N(Cc1ccccc1)c1ccccn1)C1CC1	Cycloheximide cs 13
N#CCSc1ncccc1-c1nc2ccccc2[nH]1	Pf growth 48h inconclusive, Shiga inhibitor 30
COc1ccc(N=C2NC(=O)S/C2=C\c2ccc(N(C)C)cc2)cc1	Cycloheximide cs 34, Shiga inhibitor 60
COc1ccc(/C=C2\N=C(c3ccccc3)NNC2=O)cc1	none
COc1ccc(C2=NN(C(=O)CSc3nnc(-c4ccccc4F)o3)C(c3ccco3)C2)cc1 (stereo unspecified)	Pf growth 48h inconclusive, Pf growth 96h inconclusive
CCN1CCN(c2ccc(Nc3ccnc4ccccc34)cc2)CC1	Pf growth 48h 0.66µM, Pf growth 96h inconclusive (no result: Cycloheximide cs, Shiga inhibitor)
Cc1ccc(C)c(S(=O)(=O)N2CCN(C(=O)c3ccc(OCc4c(C)noc4C)cc3)CC2)c1	Pf growth 48h inconclusive, Pf growth 96h inconclusive (no result: Cycloheximide cs, Shiga inhibitor)
O=C(Cn1cnc2c(nnn2Cc2ccc(F)cc2)c1=O)Nc1ccc2c(c1)OCCO2	none
O=C(NCCC1=CCCCC1)c1ccc(Cl)cc1	Cycloheximide cs 32.6 (no result: AMA1 RON2 block)
COc1ccc(C2=NN(Cc3ccccc3)C3C(=O)NC(=O)C23)cc1 (stereo unspecified)	Cycloheximide cs 20, Pf growth 96h inconclusive
CC(Nc1cc(N2CCN(C(=O)C(C)(C)C)CC2)ccc1[N+](=O)[O-])c1ccccc1 (stereo unspecified)	Pf growth 48h 8.28µM, Pf growth 96h 2.08µM, AMA1 RON2 block inconclusive
CNc1nc(N)c([N+](=O)[O-])c(NC2CCCCC2)n1	Pf growth 96h inconclusive
NS(=O)(=O)c1ccc(N2CCOCC2)c(C(=O)NCCCSc2ccccc2)c1	none (no result: Cycloheximide cs, Shiga inhibitor)
CCc1ccc([C@@H]2C[C@H]3[C@@H](CN2S(=O)(=O)c2ccc(C)cc2)C(=O)C[C@@H](c2ccccc2)N3S(=O)(=O)c2ccc(C)cc2)cc1	none (no result: Cycloheximide cs, SARS PLpro yeast, Pf growth 48h, Pf growth 96h, Shiga inhibitor)
CCC(C(=O)NCc1ccccc1OC)n1nc(C)n2c(cc3occc32)c1=O (stereo unspecified)	Pf growth 96h inconclusive (no result: Pf growth 48h)
O=C(O)CSc1cc(C(=O)c2cc(F)ccc2O)cn2c(=O)c3c(-c4ccccc4)csc3nc12	Pf growth 48h 8.3µM, Pf growth 96h inconclusive
